Shiga inhibitor: A qHTS for Small Molecule Inhibitors of Shiga Toxin | Vero cells, Shiga toxin protein synthesis inhibition reporter | inhibition, % at 38.7 µM | hit rate 9.2% among 290,000 | AID 2315, 2010; in the data active = inhibition mostly above about 28%, no sharp cut-off; inactive = mostly below about 43%; note: 0% is about no effect
Vaccinia mCherry: qHTS for Stage-Specific Inhibitors of Vaccinia Orthopoxvirus: mCherry Reporter Primary qHTS; Vaccinia virus mCherry reporter infection, fluorescence; Potency, µM (series often up to 36.5 µM), for the others: at the highest dose activity change, negative = inhibition, actives largely listed as inhibitors; hit rate 0.63% among 310,000; calls by dose curve; tested in A549 cells; note: potency is the fitted concentration of half-maximal effect; % is set by controls: 0 for no effect and ±100 for the full control effect; nearly all actives have a fitted effect of over 35% in size
MARV entry inh: qHTS for inhibitors of binding or entry into cells for Marburg Virus; AID 540276, 2011; Potency, µM (series often up to 37.8 µM), inactives show at the top dose activity change, negative = inhibition, actives largely listed as inhibitors; hit rate 1.8% among 300,000; Marburg virus pseudotyped entry inhibition, cell reporter; calls by dose curve; tested in HEK293 cells; note: potency is the fitted concentration of half-maximal effect; % is set by controls: 0 for no effect and ±100 for the full control effect
LASV entry inh: qHTS for Inhibitors of binding or entry into cells for Lassa Virus; Lassa virus pseudotype entry inhibition, cell reporter; Potency, µM (highest dose often 37.9 µM), inactives show at the highest dose activity change, negative = inhibition, hits mostly inhibitors; hit rate 1.2% among 300,000; calls by dose curve; tested in HEK293 cells; note: potency is the fitted concentration of half-maximal effect; % is set by controls: 0 for no effect and ±100 for the full control effect; nearly all actives have a fitted effect of over 50% in size
CHX counter: Cycloheximide Counterscreen for Small Molecule Inhibitors of Shiga Toxin. cell reporter, cycloheximide protein synthesis inhibition counterscreen. max response, %. hit rate 12% among 300,000; in the data active = max response mostly above about 13%, no sharp cut-off; inactive = mostly below about 14%; note: read at 38.3 µM for the half of the compounds with a filed dose; 0% is about no effect
Vaccinia Venus: qHTS for Stage-Specific Inhibitors of Vaccinia Orthopoxvirus: Venus Reporter Primary qHTS. AID 720580, 2013. hit rate 0.46% among 330,000. Potency, µM (highest dose often 36.5 µM), for inactives: top-dose activity change, negative = inhibition, most hits filed as inhibitors. Vaccinia virus Venus reporter expression, fluorescence; calls by dose curve; tested in A549 cells; note: potency is the fitted concentration of half-maximal effect; % is set by controls: 0 for no effect and ±100 for the full control effect; nearly all actives have a fitted effect of over 30% in size
The depositor's hits bear a star; i = inactive; ? = inconclusive; / = no result shown; [ ] = dose if it differs, or a comment. Many of the other results were omitted from the sample, so hits are more common in it than they were.

SMILES	Shiga inhibitor	Vaccinia mCherry	MARV entry inh	LASV entry inh	CHX counter	Vaccinia Venus
Cc1ccc(CN2CCC(c3nc4ccc(Cl)cc4[nH]3)CC2)cc1	-9	-8%	4.1µM*	?	-4	?
Cc1cc(NC(=O)c2noc3c2CCCCC3)no1	130*	/	?	-18%	29*	/
CC1CCc2c(sc(NC(=O)c3cc4nc(-c5ccc(Cl)cc5)cc(C(F)(F)F)n4n3)c2C#N)C1 (stereo not given)	/	-5%	0%[46.1 µM]	16%[46.1 µM]	/	1%
N#Cc1nc(COc2ccccc2F)oc1N1CCCCCC1	28*	4%	?	18%	24*	7%
CCN(Cc1ccncc1)Cc1ccc2c(c1)CN(C(=O)c1ccccc1-n1cccn1)CCO2	/	-6%	/	/	/	0%
CCOc1ccccc1C(=O)Nc1nnc(CC)s1	25*	4%	/	/	14*	2%
CC(C)c1ccc(/C=C2\CC/C(=C\C=N\N(C)C)C2=O)cc1	125*	-18%	16%	-6%	55*	-8%
COc1ccc(C(=O)Nc2nccs2)cc1[N+](=O)[O-]	-3	/	17%	3%	27*	/
Cc1cccc(-c2nc(CNC(=O)c3ccco3)cs2)c1	106*	i	-11%[46.1 µM]	-5%[46.1 µM]	42*	-15%
CSc1nc2ccc(NC(=O)NC(=O)c3c(F)cccc3F)cc2s1	20	i	-25%	-3%	17*	-9%
CCN(CC)c1nc(-c2ccc(C(C)(C)C)cc2)nc2ccccc12	/	0%	/	13µM*	/	-18%
O=C(NNC(=O)c1ccccc1C(F)(F)F)c1csc(N2CCOCC2)n1	-14	-13%	0%	-5%	-2	-2%
Cn1c(=O)c(C(=O)Nc2ccccn2)c(O)c2ccccc21	44*	/	?	?	33*	/
COc1ccc(NC(=O)CC2C(=O)N(c3ccc(C)cc3)C(=O)N2CCc2ccccc2)cc1 (stereo not given)	/	-5%	?	?	/	-11%
Cc1ccc(CSCC(=O)Nc2ccc(F)cc2)cc1	11	-22%	19%	8%	-2	-8%
Clc1ccccc1Cc1cn2cc(-c3ccccc3)nc2s1	/	-15%	?	?	/	-6%
CCc1ccc(C(=O)N/N=C/c2ccc(Cl)cc2Cl)nc1	24	/	/	/	18*	/
COc1ccc(CN2CCCC(c3nc(-c4ccncc4)ncc3-c3ccccc3C)C2)c(OC)c1 (stereo not given)	/	-30%	/	/	/	-20%
C/C(=N\Nc1ccccc1Cl)c1ccc(-n2ccnc2)cc1	100*	i	3%	?	31*	-8%
Cc1cc2nc(-c3ccc[nH]c3=O)n(Cc3ccc(F)cc3)c2cc1C	23	-12%	-12%[46.1 µM]	-12%[46.1 µM]	12*	-16%
Cc1cc(C(=O)N/N=C/c2ccc([N+](=O)[O-])s2)n[nH]1	28	?	?	?	17*	?
COc1cc(CNCc2ccccn2)ccc1OCc1ccc(Cl)cc1Cl	-7	/	?	-4%	-4	?
CCN1CCN(C(=O)CCc2nnc(CCc3ccc(OC)cc3)o2)[C@@H](C)C1=O	30	i	21%	4%	23*	-16%
O=C(Nc1ccc2c(c1)OCO2)c1ccc(Br)s1	45*	?	?	?	35*	-22%
COc1cccc(NC(=O)CCSc2ccc3ccccc3n2)c1	17	-12%	-5%	-10%	15*	-4%
SMILES	Shiga inhibitor	Vaccinia mCherry	MARV entry inh	LASV entry inh	CHX counter	Vaccinia Venus
COC(=O)C1=C(C)N(c2cccc(C)c2)C(=O)/C1=C\c1cccs1	-22	/	2.8µM*	-3%	8	6%
O=C(Cc1ccc(F)cc1)N1CCOCC1	-8	-11%	13%	12%	2	-15%
COc1cc(CNc2ccc3[nH]c(=O)[nH]c3c2)ccc1OCc1ccc(F)cc1Cl	31*	?	16%	?	14	-13%
CCCCCCCCCCCCCCCC(=O)NCC(COP(=O)([O-])OCC[N+](C)(C)C)OCC (stereo not given)	/	/	6.5µM*	-11%	/	/
CCc1nc2ccc(C(=O)N3CCN(C(=O)c4ccco4)CC3)cn2c1N(C)Cc1ccc(OC)cc1	/	-8%	/	/	/	1%
CCc1noc(C)c1C(=O)Nc1ccccc1N1CCOCC1	/	-9%	0%	8%	/	0%

Source: PubChem BioAssay
